Results filed as inconclusive are left out. Active and inactive are the calls of the source. The calls were made as follows, unless noted: active = hit-call score of the fitted dose curve at least 0.9, where 1 is the maximum; inconclusive = response in the unintended direction; inactive = score below 0.9.
Legend:
[1] = TOX21_p53_BLA_p2_viability: Viability Assessment in the Tox21 HCT-116 p53 Agonism Beta-lactamase Assay, Phase 2 (AID 2283591);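 also: actives lower the ATP signal meaning cytotoxicity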
Outline: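 Cytotoxicity readout: CellTiter-Glo ATP luminescence, 30 min at room temperature, after the beta-lactamase read. Cells were HCT116 exposed 16 h at 37C to compounds pin-transferred at 217-fold dilution from DMSO stocks.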

[2] = molecular target: Cellular tumor antigen p53 (Homo sapiens) (UniProt P04637); test: TOX21_p53_BLA_p2_ratio: Tox21 HCT-116 p53 Agonism Beta-lactamase Assay, Ratio, Phase 2 (AID 2283592)
Chain of Cellular tumor antigen p53 (Homo sapiens) (P04637 whole entry, looked up): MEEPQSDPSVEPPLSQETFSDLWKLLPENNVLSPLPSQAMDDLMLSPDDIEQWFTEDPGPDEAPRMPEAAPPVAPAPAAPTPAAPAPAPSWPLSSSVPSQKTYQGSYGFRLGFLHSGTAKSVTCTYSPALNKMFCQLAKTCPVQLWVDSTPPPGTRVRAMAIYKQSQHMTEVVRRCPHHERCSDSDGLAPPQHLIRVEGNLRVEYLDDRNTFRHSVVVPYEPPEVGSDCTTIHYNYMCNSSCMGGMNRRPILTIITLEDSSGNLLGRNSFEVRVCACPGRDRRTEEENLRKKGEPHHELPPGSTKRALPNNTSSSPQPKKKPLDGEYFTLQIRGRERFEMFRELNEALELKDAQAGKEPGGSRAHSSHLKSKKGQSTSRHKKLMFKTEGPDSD
Outline: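 First, HCT116 reporter cells settle for 5 h at 37C. Next, DMSO compound solutions are pinned in (217-fold dilution) and left 16 h. Finally, CCF4-AM substrate is loaded 2 h at room temperature and the 460/530 nm ratio read.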

[3] = molecular target: Cellular tumor antigen p53 (Homo sapiens) (UniProt P04637); test: TOX21_p53_BLA_p3_ratio: Tox21 HCT-116 p53 Agonism Beta-lactamase Assay, Ratio, Phase 3 (AID 2283596)
Outline: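 Cells were seeded at 4000/well, rested 5 h at 37C, then dosed with DMSO compound solutions (217-fold dilution) for 16 h. CCF4-AM substrate was loaded for 2 h at room temperature, and the 460/530 nm emission ratio was fitted for gain of signal versus DMSO.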

[4] = molecular target: Cellular tumor antigen p53 (Homo sapiens) (UniProt P04637); test: TOX21_p53_BLA_p5_ratio: Tox21 HCT-116 p53 Agonism Beta-lactamase Assay, Ratio, Phase 5 (AID 2283599)
Outline: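 Beta-lactamase reporter ratio (blue 460 nm over green 530 nm, 405 nm excitation) after 2 h CCF4-AM loading, in HCT-116 cells exposed 16 h at 37 C to compounds pinned at 217-fold dilution. Increases relative to DMSO baseline scored.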

[5] = molecular target: Cellular tumor antigen p53 (Homo sapiens) (UniProt P04637); test: TOX21_p53_BLA_p4_ratio: Tox21 HCT-116 p53 Agonism Beta-lactamase Assay, Ratio, Phase 4 (AID 2283601)
Outline: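 Signal is the blue/green (460nm/530nm) ratio of cleaved versus uncleaved CCF4-AM substrate, read after 2 h substrate loading. Cells were HCT116 carrying the p53-responsive beta-lactamase reporter, dosed 16 h at 37C, 5% CO2; CellTiter-Glo measured in parallel.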

[6] = TOX21_p53_BLA_p5_viability: Viability Assessment in the Tox21 HCT-116 p53 Agonism Beta-lactamase Assay, Phase 5 (AID 2283600)
Outline: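 Decreased CellTiter-Glo luminescence denotes lost viability. Exposure: 16 h at 37C, 5% CO2, with compounds from DMSO stocks diluted 217-fold in wells of 4000 cells.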

[7] = TOX21_p53_BLA_p4_viability: Viability Assessment in the Tox21 HCT-116 p53 Agonism Beta-lactamase Assay, Phase 4 (AID 2283597);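 also: hits lower the luminescence signal meaning cytotoxicity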
Outline: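 4000 HCT116 cells per well; 5 h attachment; compounds from DMSO, 217-fold dilution; 16 h at 37C. Then CCF4-AM, 2 h RT, followed by CellTiter-Glo, 30 min RT, luminescence. Decrease = cytotoxicity.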

THRB (gene 7068) [8] = molecular target: THRB (gene 7068) (UniProt P10828); test: TOX21_TRB_BLA_Antagonist_Followup_ratio: Tox21 Thyroid Hormone Receptor beta Antagonism Beta-lactamase (BLA) Follow-Up Assay, Ratio (AID 2283958)
Chain of THRB (gene 7068) (P10828 whole entry, looked up, the tested form may be a part): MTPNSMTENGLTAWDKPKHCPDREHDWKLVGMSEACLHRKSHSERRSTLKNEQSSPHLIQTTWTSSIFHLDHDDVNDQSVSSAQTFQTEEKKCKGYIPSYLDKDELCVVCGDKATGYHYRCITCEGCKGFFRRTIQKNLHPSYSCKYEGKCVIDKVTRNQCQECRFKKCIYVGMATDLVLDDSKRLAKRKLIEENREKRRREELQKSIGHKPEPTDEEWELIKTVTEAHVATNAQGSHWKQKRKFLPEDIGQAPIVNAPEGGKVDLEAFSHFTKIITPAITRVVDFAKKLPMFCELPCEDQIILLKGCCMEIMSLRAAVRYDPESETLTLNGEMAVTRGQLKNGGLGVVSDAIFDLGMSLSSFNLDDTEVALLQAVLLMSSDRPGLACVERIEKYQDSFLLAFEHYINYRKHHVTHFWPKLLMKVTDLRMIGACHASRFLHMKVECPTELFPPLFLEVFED
Outline: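 Beta-lactamase reporter ratio (460/530 nm, CCF4-AM substrate, 2 h room temperature) was read in TRb-bla HEK293T cells after 18 h compound treatment (11 concentrations, triplicate) at 37C in 2% charcoal-stripped FBS medium. Loss of signal fitted against DMSO.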

[9] = TOX21_TRB_BLA_Antagonist_Followup_viability: Viability Assessment in the Tox21 Thyroid Hormone Receptor beta Antagonism Beta-lactamase (BLA) Follow-Up Assay (AID 2283961)
Outline: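 HEK293T cells with GAL4-human TRβ LBD and UAS-bla reporter, 3,000 cells/well in 2% charcoal-stripped FBS medium; 11-point concentrations in triplicate, 18 h at 37C. Viability from ATP by CellTiter-Glo luminescence, 30 min RT, same plates.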

THRB (gene 7068) [10] = molecular target: THRB (gene 7068) (UniProt P10828); test: TOX21_TRB_COA_Antagonist_Followup_ratio: Tox21 Thyroid Hormone Receptor beta Antagonism through Coactivator Recruitment Follow-Up Assay, Ratio (AID 2283967)
Outline: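 Coactivator recruitment to the GST-tagged TRb ligand-binding domain (5.0 nM) was read as the 520/495 nm TR-FRET ratio, using 200 nM fluorescein SRC-2 peptide and 2 nM terbium anti-GST. Scaled between DMSO and T3 wells; loss of signal fitted.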

[11] = CCTE_Harrill_HTTr_Viability_MCF7: CCTE's 6-hour Cell Viability Assessment for the High-Throughput Transcriptomics (HTTr) Platform, in MCF-7 cells cultured in DMEM + 10% fetal bovine serum, Harrill Lab (AID 2284010; active = hit-call score of the fitted dose curve at least 0.9, where 1 is the maximum; inactive = score below 0.9)
Outline: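 Propidium iodide exclusion, imaged by high-content analysis, gauged viability after a six-hour exposure across eight concentrations. Cells were MCF-7 grown in DMEM with 10% fetal bovine serum; fits run in both directions against DMSO.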

[12] = CCTE_Harrill_HTTr_Apoptosis_MCF7: CCTE's 6-hour Apoptosis Assessment for the High-Throughput Transcriptomics (HTTr) Platform, in MCF-7 cells cultured in DMEM + 10% fetal bovine serum, Harrill Lab (AID 2284011; active = hit-call score of the fitted dose curve at least 0.9, where 1 is the maximum; inactive = score below 0.9)
Outline: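 MCF-7 cells in DMEM + 10% FBS exposed 6 h to chemicals over an eight-point dilution series. Caspase-3/7 activation imaged by high-content CellEvent Green staining; fitted bidirectionally versus DMSO.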

[13] = CCTE_Harrill_HTTr_CellCount_MCF7: CCTE's Cell Proliferation Assessment for the High-Throughput Transcriptomics (HTTr) Platform, Harrill Lab (AID 2284012);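 also: cells exposed to compound for six hours; intended direction is loss of nuclei count meaning fewer cells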
Outline: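 Cell count from high-content imaging of Hoechst-labeled nuclei serves as viability/growth readout. Chemicals were applied to MCF-7 cells in eight concentrations for six hours, with fitting in both directions relative to DMSO.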

Measured: outcome

Cc1cccc([N+](=O)[O-])c1C(=O)O
inactive: [1] | [2] | [3] | [4] | [5]

C[C@]12C=CC(=O)C=C1CC[C@@H]1[C@@H]2[C@@H](O)C[C@@]2(C)[C@H]1CC[C@]2(O)C(=O)COC(=O)CCC(=O)O
inactive: [1] | [2] | [3] | [4] | [5]

CN(CC1(C)CCCO1)S(=O)(=O)c1ccc(Cl)c(S(N)(=O)=O)c1 (stereo unspecified)
inactive: [1] | [2] | [3] | [6] | [5]

CN1CCC(CN2c3ccccc3Sc3ccccc32)C1 (stereo unspecified)
inactive: [1] | [2] | [7] | [4]

Cc1cn([C@H]2C[C@H](F)[C@@H](CO)O2)c(=O)[nH]c1=O
inactive: [1] | [2] | [3] | [6] | [5]

Cc1nc(-c2ccc(OCC(C)C)c(C#N)c2)sc1C(=O)O
not listed: [4] | [5] | [6] | [7]
inactive: all other assays above

O=C(NC(Cc1cc(=O)[nH]c2ccccc12)C(=O)O)c1ccc(Cl)cc1 (stereo unspecified)
inactive: [1] | [2] | [3] | [5]

Cc1ccc(S(=O)(=O)NC2CCCCC2)cc1
inactive: [1] | [2] | [3] | [6]

O=S(=O)(O)CCN1CCN(CCO)CC1
inactive: [1] | [2] | [3] | [6] | [5]

CCCCOCCOC(=O)COc1cc(Cl)c(Cl)cc1Cl
inactive: [1] | [2] | [7]

CCCCOC(=O)c1ccccc1C(=O)OCC(CC)CCCC (stereo unspecified)
inactive: [1] | [2] | [7]

CC(=O)Nc1ccc(C(=O)O)cc1
inactive: [1] | [2] | [3] | [6] | [5]

Oc1ccc(O)c2c(O)cccc12
inactive: [1] | [2] | [3] | [6] | [5]

CCN(Cc1ccncc1)C(=O)C(CO)c1ccccc1 (stereo unspecified)
inactive: [1] | [2] | [3] | [6]

O=C(O)c1ccc[n+]([O-])c1
inactive: [1] | [2] | [3] | [6] | [5]

N[C@@H](C(=O)N[C@@H]1C(=O)N2C(C(=O)O)=C(Cl)CS[C@H]12)c1ccccc1
inactive: [1] | [2] | [3] | [6] | [5]
